High-throughput results as filed in PubChem.
MenB inh: M. tuberculosis MenB inhibitors, primary screen, biochemical, absorbance. 1,4-dihydroxy-2-naphthoyl-CoA synthase (Mycobacterium tuberculosis (strain ATCC 25618 / …. MenB enzyme assay, absorbance read-out. inhibition, % (concentration not given with the values). hit rate 0.43% among 100,000; in the data active means inhibition above about 21%, passing the limit was not always enough
Polio RdRp inh: poliovirus RdRp elongation inhibitors, primary screen, biochemical, fluorescence polarization, total intensity. hit rate 0.66% among 150,000. poliovirus polymerase elongation; hits give low values. % elongation, % (compound at 16.7 µg/mL); in the data active means % elongation below about 90%
MbtI inh: MbtI salicylate synthase inhibitors, primary screen, biochemical, fluorescence intensity | AID 493033, 2011 | P9WFX0 | purified MbtI enzyme, fluorescence intensity read-out | hit rate 0.89% among 100,000 | inhibition, % (no concentration beside the values); in the data active means inhibition mostly above about 56%, no sharp cut-off; inactive means mostly below about 77%
Target sequence (P9WFX0 whole entry, looked up): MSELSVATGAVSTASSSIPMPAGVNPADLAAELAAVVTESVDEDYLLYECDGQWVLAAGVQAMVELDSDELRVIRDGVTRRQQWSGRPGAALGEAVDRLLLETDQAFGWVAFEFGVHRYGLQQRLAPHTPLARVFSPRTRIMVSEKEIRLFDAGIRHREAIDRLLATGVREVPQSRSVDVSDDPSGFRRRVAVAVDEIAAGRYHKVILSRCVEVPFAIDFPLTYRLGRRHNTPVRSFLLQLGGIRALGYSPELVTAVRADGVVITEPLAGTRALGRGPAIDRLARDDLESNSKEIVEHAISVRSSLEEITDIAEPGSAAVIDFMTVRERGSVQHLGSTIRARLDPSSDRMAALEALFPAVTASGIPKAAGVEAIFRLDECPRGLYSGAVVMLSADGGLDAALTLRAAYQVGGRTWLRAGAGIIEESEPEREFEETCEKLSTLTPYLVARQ
AID504770: growth inhibition of E. coli YBA685, primary screen, V. cholerae RctB inhibitors; hit rate 0.27% among 130,000; E. coli YBA685 rctB-dependent plasmid, OD600 growth, 3 h; hits give low values; AID 504770, 2011; z-score (concentration not given with the values); in the data active means z-score below about -2, passing the limit was not always enough
The depositor's hits bear a star; . = not tested or not shown; ! = a repeat was not active. Sampled rows, rich in hits. Any-hit rate of the full collection: about 1.4%.

SMILES	MenB inh	Polio RdRp inh	MbtI inh	AID504770
CC(C)C(c1nnnn1Cc1ccccc1)N1CCN(c2ccccc2)CC1 (stereo unspecified)	32*	98	-1	0.3
NC1=NN=C(c2ccccc2)CS1	-57	97	65*	-0.6
COc1ccccc1NS(=O)(=O)c1cccc(C(=O)Nn2cnnc2)c1	15	72*	-5	0.45
Cc1cc(C)n(CC(C)O)c(=O)c1C#N (stereo unspecified)	29	102	82	-0.25
COc1ccccc1OCC(=O)Nc1sc2c(c1C#N)CCCC2	-29	106	.	-0.4
Fc1ccc(-c2nc3n(n2)Cc2ccccc2-3)cc1	-7	100	-10	-0.5
CCOc1nc(NCc2ccco2)nc(N2CC3CC(C2)c2cccc(=O)n2C3)n1 (stereo unspecified)	39*	101	21	-0.3
COc1ccc(CCNC(=O)c2ccc3c(c2)N(Cc2ccccc2)C(=O)c2ccccc2S3=O)cc1OC (stereo unspecified)	.	-15*	.	.
O=C(CC1OC(=O)c2ccccc21)c1ccc(Cl)s1 (stereo unspecified)	-5	85*	6	-0.2
Cn1c(=S)[nH]c2cc(S(N)(=O)=O)ccc21	-9	90*	67	0.25
Cc1cc(NC(=O)Cn2c(=O)n(CCCC(=O)NCc3ccc4c(c3)OCO4)c(=O)c3ccccc32)n[nH]1	.	.	.	-0.6
COC(=O)c1sc(=S)n(-c2cccc(OC)c2)c1N	-15	97	96*	-0.8
COc1cc(C(=O)n2nc(C)c(Sc3ccc(Cl)cc3)c2C)cc(OC)c1OC	.	103	.	.
N#CSc1ccc(NCCO)cc1C(F)(F)F	-31	103	58*	-0.2
CC(=O)N1CCC(N(C(=O)c2ccc(F)cc2)c2ccc3c(c2)OCO3)CC1	-9	102	-4	0
CNc1sc(C(=O)c2cccs2)c(N)c1-c1nc2ccccc2s1	-43	110	97*	1.6
COC(CNC(=O)c1cccc(N2CCCC2=O)c1)OC	-15	102	6	-0.05
COC(=O)c1cc(C(=O)OC)cc(-n2c(C)cc(C(=O)COc3ccc(-c4nnco4)cc3)c2C)c1	4	96	-1	-0.3
COc1ccc(CCN2C(=O)C(C(C)C)NC2=S)cc1OC (stereo unspecified)	-11	99	29	0.45
COCCN1C(=O)c2ccccc2C1=O	4	99	10	1.6
O=C(CN1CCCC1)Nc1cc(C(F)(F)F)cc(C(F)(F)F)c1	.	.	.	-0.1
COc1ccc(C(=O)n2c(=S)nc3cc(C)ccn32)cc1	-16	79*	.	1.9
CC(C)NS(=O)(=O)c1ccc2nc(NC(=O)c3cccnc3)sc2c1	-8	100	1	-0.55
CCCn1c2c(c(O)c(C(=O)Nc3ccccc3F)c1=O)CCCC2	48*	101	-3	-0.45
CCN(CC)C(=O)c1sc(NC(=O)C(C)Sc2nc(-c3ccccc3)cc(C(F)(F)F)n2)c(C(=O)OC)c1C (stereo unspecified)	.	84*	.	.
SMILES	MenB inh	Polio RdRp inh	MbtI inh	AID504770
c1ccc2[nH]c(SCCCN3CCCCC3)nc2c1	-19	99	8	-0.4
N#CSc1c(Cl)nc2sccn12	.	85*	65*	-4.3*
N#Cc1ccc(COC(=O)C2CCCCN2S(=O)(=O)c2cccc3nsnc23)cc1 (stereo unspecified)	-3	42*	-2	-0.9
COc1ccc(C2CC(c3ccc(C)cc3)=NN2S(=O)(=O)c2ccc(C)cc2)cc1 (stereo unspecified)	-5	106	0	0.45
Cc1ccc(Nc2cc(C)nn2-c2ccccc2)cc1	-21	101	2	0.9
N#CC(C#N)=Cc1ccc(OC(=O)c2ccccn2)cc1	-163	87*	34	-0.85
O=S1(=O)N=C2CCCCCN2C(c2ccc(Br)cc2)N1 (stereo unspecified)	4	22*	-4	-0.15
N#C/C(C(=O)Nc1ccc(SC(F)F)cc1)=c1/s/c(=C\c2ccco2)c(=O)n1-c1ccccc1	-9	97	0	1.3
COc1cccc(NC(=O)CCSc2nc(-c3ccco3)cc(C(F)(F)F)n2)c1	.	90*	.	.
CC(=O)Oc1ccc(Cl)cc1C1OC(c2nc3nc(C)cc(C)n3n2)=NN1C(C)=O (stereo unspecified)	-54	103	117	-0.95
CCOC(=O)CN1CSC2=C(C#N)C(c3ccc(OC)cc3)CC(=O)N2C1 (stereo unspecified)	6	102	80	0.55
CCOC(=O)NC(=S)Nc1ccc(OC)cc1	-7	100	-5	-0.35
S=c1[nH]n(Cc2ccccc2)c(=NCc2ccccc2)s1	.	95	65*	-0.95
O=S(=O)(NCc1csc(-c2cccs2)n1)c1ccccc1	.	.	.	0
CCOC(=O)N1CCN(C(=O)c2ccc(/C=C3\Oc4ccccc4NC3=O)cc2)CC1	-9	100	-127	0
COC(=O)Cc1nc(-c2ccccc2)cs1	6	86*	10	0.05
O=C(Cn1nc(-c2ccccc2)ccc1=O)NCCCN1CCC(Cc2ccccc2)CC1	.	.	.	0
CN1C(=O)C(=Cc2ccccc2OCc2ccccc2)C(=O)N(C)C1=S	-25	100	77	2.1
OCCNc1ccc(Cl)cc1	1	104	-5	0
Cc1cc(C(=S)NC(=O)c2ccccc2)c(C)n1C	-18	102	65*	0.8
CN1CSC2=C(C#N)C(c3ccccc3)CC(=O)N2C1 (stereo unspecified)	-17	94	86*	-0.25
O=C(CSc1n[nH]c(-c2ccccc2)n1)NCC1COc2ccccc2O1 (stereo unspecified)	-26	105	-7	-0.4
Nc1ccc(Oc2ccccc2)cc1	-39	102	0	0.6
CS(=O)(=O)c1ccc(F)cc1	7	103	2	0.45
Oc1ccc(C(=S)N2CCCCC2)cc1	-54	96	58*	0.5
SMILES	MenB inh	Polio RdRp inh	MbtI inh	AID504770
CCOC(=O)c1cc(NC(=O)Nc2cc(C)ccc2C)c(C)nc1C	-47	104	-10	0.55
COc1ccc(NC(=O)CC(NCc2ccccc2)C(=O)O)cc1 (stereo unspecified)	-23	106	-12	-0.75
O/N=c1/sc2ccccc2n1CCS	15	99	69*	-0.3
COC(=O)CC1SC(=O)NC1=S (stereo unspecified)	-52	60	84*	-2.7
O=C(c1cc2ccccc2oc1=O)N1CCCC1	38	98	25	-0.35
COCCn1c(C)cc(/C=N/n2c(Cc3cccc4ccccc34)n[nH]c2=S)c1C	-31	93	73*	1
C=C(C)CSc1n[nH]c(=S)s1	4	96	100	-0.25
O=c1[nH]nc(Sc2ncn[nH]2)c(=O)[nH]1	-8	98	10	-0.7
COc1ccc(CN2COc3ccc4c(oc(=O)c5ccccc54)c3C2)cc1OC	.	100	.	.
Cc1ccn(CCC(=O)Nc2cccc(C(F)(F)F)c2)n1	-1	99	-12	-0.85
O=C1NC(=O)/C(=C\c2ccccc2)S1	.	.	.	0.3
COC(=O)Cn1cnc2c(cnn2-c2ccccc2)c1=O	.	.	.	-0.35
CCn1c(COc2cccc(C)c2)nnc1SCC(=O)NC(C)(C)C	41*	103	12	2.5
O=C(COC(=O)/C=C/c1ccccc1)Nc1c(F)cccc1F	.	104	0	0.3
CC(C)N(C(=O)CSc1n[nH]c(-c2cccs2)n1)C(C)C	-1	105	-53	-4*
CC(C)(C)C1CCc2onc(C(=O)Nc3sc4c(c3C(N)=O)CCCC4)c2C1 (stereo unspecified)	.	79*	.	.
Cc1c(C)n(Cc2ccc(F)cc2)c2ccc(C(=O)N3CCN(c4ncccn4)CC3)cc12	2	101	-15	0.3
